Measurements from the supplement of paper PMC9135407.
Structures can show the parent of a compound that is named as a salt.

These compounds were tested on primary human hepatic stellate cells (donor 1) (assay: ACTA2 mRNA fold change vs DMSO (normalised to PSMB2); higher = more ACTA2 expression). Details: 48 h.
Protocol: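 Secondary qRT-PCR screen in primary human HSCs (donor 1), 384-well plates, with compounds dispensed in quadruplicate and incubated for 48 h. Cells-to-CT lysates were used for multiplexed TaqMan qPCR of ACTA2 or COL1A1 with PSMB2 as reference. Fold changes versus DMSO come from a linear model (Ct_gene ~ Ct_PSMB2 + plate + chemical). A hit is defined as COL1A1 and ACTA2 FC <0.5 (FDR <0.05) with PSMB2 between 0.2 and 2.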

SMILES | ACTA2 mRNA fold change
C[C@@H](CN1CCC(n2c(=O)[nH]c3cc(Cl)ccc32)CC1)NC(=O)c1ccc2ccccc2c1 (33.3333 µM) | 0.045
COC(=O)C[C@](O)(CCCC(C)(C)O)C(=O)O[C@@H]1C(OC)=C[C@]23CCCN2CCc2cc4c(cc2[C@H]13)OCO4 [Homoharringtonine] (33.3333 µM) | 0.0673
O=C(O[C@H]1CN2CCC1CC2)N1CCc2ccccc2[C@@H]1c1ccccc1 [Solifenacin succinate] (33.3333 µM) | 0.257
NC(N)=NC(=O)c1nc(Cl)c(N2CCCCCC2)nc1N [5-(N,N-hexamethylene)amiloride] (33.3333 µM) | 0.0262
CNCCC(Oc1ccc(C(F)(F)F)cc1)c1ccccc1 (stereo not given) [Fluoxetine hydrochloride] (33.3333 µM) | 0.0314
Cc1cccc(Nc2nc(-c3ccncc3)cs2)c1 (11.1 µM) | 1.07
C[C@@H](Oc1cc(-c2cnn(C3CCNCC3)c2)cnc1N)c1c(Cl)ccc(F)c1Cl (11.1 µM) | 0.15
c1ccc2c(NCCCCCCCNc3c4c(nc5ccccc35)CCCC4)c3c(nc2c1)CCCC3 [bis(7)-Tacrine] (3.33333 µM) | 0.0296
CCCCCCCCCCCCCCCCn1cc[n+](Cc2ccccc2)c1C (11.1 µM) | 0.0378
COc1cc2ncn(-c3cc(OCc4ccccc4C(F)(F)F)c(C(N)=O)s3)c2cc1OC (33.3333 µM) | 0.333
